The source made the active and inactive calls. Rule for the calls: active = hit-call score of the fitted dose curve at least 0.9, where 1 is the maximum; inactive = score below 0.9.
Columns and labels:
[1] = read-out: Tissue plasminogen activator (tPA), PLAT (gene 5327); assay: BSK_BE3C_tPA: BioMAP Diversity Plus: BE3C Assay for Tissue plasminogen activator (tPA) Biomarker Activity (AID 2283041); settings: primary human bronchial epithelial cells; actives raise or lower the signal;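 note: tPA level quantified by ELISA one day after compound addition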
Procedure, shortened: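 Primary human lung bronchial epithelial cultures receive test chemical; after 24 h, tPA is quantified by ELISA, and gain or loss of signal is fitted bidirectionally relative to DMSO baseline.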

[2] = read-out: Interleukin-8 (IL8), CXCL8 (gene 3576); assay: BSK_CASM3C_IL8: BioMAP Diversity Plus: CASM3C Assay for Interleukin-8 (IL8) Biomarker Activity (AID 2283042); settings: primary human coronary artery smooth muscle cells; actives raise or lower the signal;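 note: IL-8 protein level quantified by ELISA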
[3] = read-out: Human Leukocyte Antigen - DR isotype (HLADR), HLA-DRA (gene 3122); assay: BSK_CASM3C_HLADR: BioMAP Diversity Plus: CASM3C Assay for Human Leukocyte Antigen - DR isotype (HLADR) Biomarker Activity (AID 2283043); settings: primary human coronary artery smooth muscle cells; actives raise or lower the signal;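 note: cell-surface HLA-DR protein level quantified by ELISA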
[4] = read-out: Macrophage colony-stimulating factor (MCSF), CSF1 (gene 1435); assay: BSK_CASM3C_MCSF: BioMAP Diversity Plus: CASM3C Assay for Macrophage colony-stimulating factor (MCSF) Biomarker Activity (AID 2283044); settings: primary human coronary artery smooth muscle cells; actives raise or lower the signal;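 note: M-CSF protein amount quantified by ELISA after 24 h exposure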
[5] = read-out: Low-density lipoprotein receptor (LDLR), LDLR (gene 3949); assay: BSK_CASM3C_LDLR: BioMAP Diversity Plus: CASM3C Assay for Low-density lipoprotein receptor (LDLR) Biomarker Activity (AID 2283045); settings: primary human coronary artery smooth muscle cells; actives raise or lower the signal;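 note: LDLR protein level on the cell surface quantified by ELISA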
[6] = read-out: Monocyte Chemoattractant Protein-1 (MCP1), CCL2 (gene 6347); assay: BSK_CASM3C_MCP1: BioMAP Diversity Plus: CASM3C Assay for Monocyte Chemoattractant Protein-1 (MCP1) Biomarker Activity (AID 2283046); settings: primary human coronary artery smooth muscle cells; actives raise or lower the signal;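 note: MCP-1 level quantified by ELISA 24 h after dosing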
[7] = BSK_CASM3C_Proliferation: Cell Proliferation Assessment in the BioMAP Diversity Plus: CASM3C Assay (AID 2283047); settings: primary human coronary artery smooth muscle cells;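 note: sulforhodamine B total protein stain as relative cell number at 560 nm; sub-confluent cells exposed 48 h before staining; fitted both ways against DMSO so gain or loss of cell number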
[8] = read-out: Monokine induced gamma interferon (MIG), CXCL9 (gene 4283); assay: BSK_CASM3C_MIG: BioMAP Diversity Plus: CASM3C Assay for Monokine induced gamma interferon (MIG) Biomarker Activity (AID 2283048); settings: primary human coronary artery smooth muscle cells; actives raise or lower the signal;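 note: MIG protein level measured by ELISA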
[9] = read-out: serum amyloid A (SAA), SAA1 (gene 6288); assay: BSK_CASM3C_SAA: BioMAP Diversity Plus: CASM3C Assay for serum amyloid A (SAA) Biomarker Activity (AID 2283049); settings: primary human coronary artery smooth muscle cells; actives raise or lower the signal;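 note: SAA protein level quantified by ELISA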
[10] = BSK_CASM3C_SRB: Viability Assessment in the BioMAP Diversity Plus: CASM3C Assay (AID 2283050); settings: primary human coronary artery smooth muscle cells;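 note: total protein by SRB staining as cytotoxicity measure in parallel cultures; cells exposed to compound for 24 h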
[11] = read-out: Thrombomodulin, THBD (gene 7056); assay: BSK_CASM3C_Thrombomodulin: BioMAP Diversity Plus: CASM3C Assay for Thrombomodulin Biomarker Activity (AID 2283051); settings: primary human coronary artery smooth muscle cells; actives raise or lower the signal;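 note: thrombomodulin protein level measured by ELISA 24 h after dosing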
[12] = read-out: Tissue Factor, F3 (gene 2152); assay: BSK_CASM3C_TissueFactor: BioMAP Diversity Plus: CASM3C Assay for Tissue Factor Biomarker Activity (AID 2283052); settings: primary human coronary artery smooth muscle cells; actives raise or lower the signal;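 note: cell surface tissue factor protein level read by ELISA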
[13] = read-out: Interferon-gamma inducible Protein 10 (IP10), CXCL10 (gene 3627); assay: BSK_hDFCGF_IP10: BioMAP Diversity Plus: hDFCGF Assay for Interferon-gamma inducible Protein 10 (IP10) Biomarker Activity (AID 2283053); settings: primary human foreskin fibroblasts; actives raise or lower the signal
Procedure, shortened: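 Primary foreskin fibroblasts, human; 24 h compound exposure; IP-10 by ELISA; bidirectional fit vs DMSO.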

[14] = read-out: Urokinase-type plasminogen activator receptor (uPAR), PLAUR (gene 5329); assay: BSK_CASM3C_uPAR: BioMAP Diversity Plus: CASM3C Assay for Urokinase-type plasminogen activator receptor (uPAR) Biomarker Activity (AID 2283054); settings: primary human coronary artery smooth muscle cells; actives raise or lower the signal;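 note: cell-surface uPAR protein level quantified by ELISA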
[15] = read-out: Vascular cell adhesion molecule 1 (VCAM1), VCAM1 (gene 7412); assay: BSK_CASM3C_VCAM1: BioMAP Diversity Plus: CASM3C Assay for Vascular cell adhesion molecule 1 (VCAM1) Biomarker Activity (AID 2283055); settings: primary human coronary artery smooth muscle cells; actives raise or lower the signal;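 note: VCAM-1 protein level quantified by ELISA on the cells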
[16] = read-out: Collagen III, COL3A1 (gene 1281); assay: BSK_hDFCGF_CollagenIII: BioMAP Diversity Plus: hDFCGF Assay for Collagen III Biomarker Activity (AID 2283056); settings: primary human foreskin fibroblasts; actives raise or lower the signal
Procedure, shortened: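 Human foreskin primary fibroblasts were exposed to test chemicals for 24 h, after which collagen III was quantified by ELISA. Activity was fitted bidirectionally against DMSO as negative control and baseline.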

[17] = read-out: Epidermal growth factor receptor (EGFR), EGFR (gene 1956); assay: BSK_hDFCGF_EGFR: BioMAP Diversity Plus: hDFCGF Assay for Epidermal growth factor receptor (EGFR) Biomarker Activity (AID 2283057); settings: primary human foreskin fibroblasts; actives raise or lower the signal
Procedure, shortened: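 hDFCGF system, primary human foreskin fibroblasts; compound 24 h; EGFR measured by ELISA; DMSO = negative control/baseline; bidirectional fitting.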

[18] = read-out: Interleukin-8 (IL8), CXCL8 (gene 3576); assay: BSK_hDFCGF_IL8: BioMAP Diversity Plus: hDFCGF Assay for Interleukin-8 (IL8) Biomarker Activity (AID 2283058); settings: primary human foreskin fibroblasts; actives raise or lower the signal
Procedure, shortened: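 hDFCGF human dermal fibroblasts; 24 h chemical exposure; IL-8 by ELISA; bidirectional curve fit vs DMSO baseline; gain or loss of signal scored.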

[19] = read-out: Macrophage colony-stimulating factor (MCSF), CSF1 (gene 1435); assay: BSK_hDFCGF_MCSF: BioMAP Diversity Plus: hDFCGF Assay for Macrophage colony-stimulating factor (MCSF) Biomarker Activity (AID 2283060); settings: primary human foreskin fibroblasts; actives raise or lower the signal
Procedure, shortened: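 Human foreskin primary fibroblasts were treated with test chemical for 24 h, and M-CSF was then measured by ELISA. Data were fitted bidirectionally against DMSO as the negative control and activity baseline.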

[20] = BSK_hDFCGF_Proliferation: Cell Proliferation Assessment in the BioMAP Diversity Plus: hDFCGF Assay (AID 2283059); settings: primary human foreskin fibroblasts;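 note: curves fitted for both rise and fall of signal versus DMSO baseline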
Procedure, shortened: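 This proliferation readout used SRB total-protein staining of human foreskin fibroblasts […], normalized to DMSO with bidirectional curve fitting.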

For `O=C(Oc1ccc(Br)cc1)N1CCN2CCC1CC2`, the outcome [1] was “inactive”, the outcome [2] was “inactive” and the outcome [3] was “inactive”. The outcome [4] was “inactive”, the outcome [5] was “inactive” and the outcome [6] was “inactive”. The outcome [7] was “inactive”, the outcome [8] was “inactive” and the outcome [9] was “inactive”. The outcome [10] was “inactive”, the outcome [11] was “inactive” and the outcome [12] was “inactive”. The outcome [13] was “inactive”, the outcome [14] was “inactive” and the outcome [15] was “inactive”. The outcome [16] was “inactive”, the outcome [17] was “inactive” and the outcome [18] was “inactive”. For the same compound, the outcome [19] was “inactive”.
With `O=[N+]([O-])c1ccc(Oc2ccc(Cl)cc2Cl)cc1` the outcome [1] was “inactive”, the outcome [2] was “inactive” and the outcome [3] was “inactive”. The outcome [4] was “inactive”, the outcome [5] was “inactive” and the outcome [6] was “inactive”. For the same compound, the outcome [7] was “inactive”, the outcome [8] was “inactive” and the outcome [9] was “inactive”. The outcome [10] was “inactive”, the outcome [11] was “inactive” and the outcome [12] was “inactive”. The AC50 [13] was 20 µM (active), the outcome [14] was “inactive” and the outcome [15] was “inactive”. For the same compound, the AC50 [16] was 12.1 µM (active), the outcome [17] was “inactive” and the outcome [18] was “inactive”. For the same compound, the AC50 [20] was 20 µM (active) and the AC50 [19] was 13.1 µM (active).
With `CCC(C)c1ccc(O)cc1` (stereo not given) the outcome [2] was “inactive”, the outcome [3] was “inactive” and the outcome [4] was “inactive”. The outcome [5] was “inactive”, the outcome [6] was “inactive” and the outcome [7] was “inactive”. The outcome [8] was “inactive”, the outcome [9] was “inactive” and the outcome [10] was “inactive”. For the same compound, the outcome [11] was “inactive”, the outcome [12] was “inactive” and the outcome [13] was “inactive”. For the same compound, the outcome [14] was “inactive”, the outcome [15] was “inactive” and the outcome [16] was “inactive”. For the same compound, the outcome [17] was “inactive”, the outcome [18] was “inactive” and the outcome [20] was “inactive”. The outcome [19] was “inactive”.
For `Nc1ccc(Cc2ccc(N)cc2)cc1`, the outcome [1] was “inactive”, the outcome [2] was “inactive” and the outcome [3] was “inactive”. The outcome [4] was “inactive”, the outcome [5] was “inactive” and the outcome [6] was “inactive”. For the same compound, the outcome [7] was “inactive”, the outcome [8] was “inactive” and the outcome [9] was “inactive”. The outcome [10] was “inactive”, the outcome [11] was “inactive” and the outcome [12] was “inactive”. For the same compound, the outcome [13] was “inactive”, the outcome [14] was “inactive” and the outcome [15] was “inactive”. For the same compound, the outcome [16] was “inactive”, the outcome [17] was “inactive” and the outcome [18] was “inactive”. The outcome [19] was “inactive”.
In the case of `CCCCCCCCOC(=O)c1ccc(C(=O)OCCCCCCCC)c(C(=O)OCCCCCCCC)c1`, the outcome [1] is reported as “inactive”, the outcome [2] is reported as “inactive” and the outcome [3] is reported as “inactive”. For the same compound, the outcome [4] was “inactive”, the outcome [5] was “inactive” and the outcome [6] was “inactive”. The outcome [7] was “inactive”, the outcome [8] was “inactive” and the outcome [9] was “inactive”. For the same compound, the outcome [10] was “inactive”, the outcome [11] was “inactive” and the outcome [12] was “inactive”. The outcome [13] was “inactive”, the outcome [14] was “inactive” and the outcome [15] was “inactive”. For the same compound, the outcome [16] was “inactive”, the outcome [17] was “inactive” and the outcome [18] was “inactive”. The outcome [19] was “inactive”.
With `Clc1ccccc1Cl` the outcome [1] was “inactive”, the outcome [2] was “inactive” and the outcome [3] was “inactive”. The outcome [4] was “inactive”, the outcome [5] was “inactive” and the outcome [6] was “inactive”. The outcome [7] was “inactive”, the outcome [8] was “inactive” and the outcome [9] was “inactive”. The outcome [10] was “inactive”, the outcome [11] was “inactive” and the outcome [12] was “inactive”. For the same compound, the outcome [13] was “inactive”, the outcome [14] was “inactive” and the outcome [15] was “inactive”. The outcome [16] was “inactive”, the outcome [17] was “inactive” and the outcome [18] was “inactive”. The outcome [19] was “inactive”.

Reference: PubChem BioAssay (EPA / NIEHS)
